The experiment addresses Estrogen receptor beta (Homo sapiens) (UniProt Q92731). Nature of the experiment: ERbeta ligand binders by competition, primary screen, cell-based, Cos7 ERbeta-GFP, flow cytometry (AID 1210).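 Further: 0% = DMSO vehicle wells and 100% = complete loss of labeled estradiol signal.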 The conditions noted are these: fluorescent estrogen binding, stronger effect = higher value. A general note: Flow cytometry measures light scatter and fluorescence of single cells or particles in a stream.

The mark [1] stands for this setting: ligand binding inhibition, at 0.1 µM.

Calls of active or inactive are those of the source.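 How the source made its calls: active means blocks over 70% of labeled estradiol binding at 10 µM, or over a set limit at 100 nM; inactive means the rest.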

Sequence of Estrogen receptor beta (Homo sapiens) (Q92731 whole entry, looked up): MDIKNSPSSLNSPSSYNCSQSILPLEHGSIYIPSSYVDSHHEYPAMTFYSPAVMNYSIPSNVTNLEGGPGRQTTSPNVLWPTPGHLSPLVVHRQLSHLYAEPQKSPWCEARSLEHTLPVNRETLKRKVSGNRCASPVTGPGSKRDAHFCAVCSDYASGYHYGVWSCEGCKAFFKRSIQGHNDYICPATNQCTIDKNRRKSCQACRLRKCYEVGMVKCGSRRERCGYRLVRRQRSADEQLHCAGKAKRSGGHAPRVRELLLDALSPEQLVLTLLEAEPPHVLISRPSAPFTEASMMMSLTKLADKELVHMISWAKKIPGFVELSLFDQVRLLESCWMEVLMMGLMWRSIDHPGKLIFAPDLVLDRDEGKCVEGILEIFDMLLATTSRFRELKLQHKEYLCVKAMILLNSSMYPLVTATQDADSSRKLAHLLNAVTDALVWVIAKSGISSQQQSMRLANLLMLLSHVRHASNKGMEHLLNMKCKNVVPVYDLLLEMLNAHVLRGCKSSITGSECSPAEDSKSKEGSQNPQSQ

Usually inhibition stands for the change of the read-out against control, counted positive when it falls. For the compound `Cc1ccc(Cn2c(NC(=O)c3ccco3)nc3ccccc32)cc1`, the inhibition was 10% (inactive) (at 10 µM) and 19% under setting [1].

Take `C[C@]12CC[C@@H]3c4ccc(O)cc4C(=O)C[C@H]3[C@@H]1CC[C@@H]2O`: the inhibition (at 10 µM) is 45% (active) and the inhibition under setting [1] amounted to 89%.

As for `COc1ccc2cc3c(N)nn(C(=O)Cc4ccc(Cl)cc4)c3nc2c1`, the inhibition was 37% (inactive) (at 10 µM) and 12% under setting [1].

Regarding `CCOC(=O)C1=C(O)/C(=C\c2ccc(CNC(=O)C(=O)Nc3ccccc3)o2)N=C1C`, the inhibition by setting is: (at 10 µM) 20% (inactive); under setting [1], 61%.

With `COc1ccc(-c2cn3c(C)c(C(=O)Nc4ccncc4)sc3n2)cc1`, the inhibition runs as follows: (at 10 µM) 60% (inactive); under setting [1], 19%.

As for `Brc1cc2c(cc1C1Nc3ccccc3C3C=CCC31)OCO2` (configuration not stated), the inhibition is, setting by setting: (at 10 µM) 20% (inactive); under setting [1], 25%.

As to `Nc1ccc2nc(-c3cccs3)[nH]c2c1`, the inhibition runs as follows: (at 10 µM) 50% (inactive); under setting [1], 34%.

In the case of `CCOC(=O)CSc1nn(C)c(=S)s1`, the inhibition by setting is: (at 10 µM) 47% (active); under setting [1], 72%.

For the compound `O=c1oc2ccccc2n1CCn1c2ccccc2c2nc3ccccc3nc21`, the inhibition by setting is: (at 10 µM) 70% (inactive); under setting [1], 18%.

On to `COc1ccc(-c2ccc(-c3noc(-c4cccs4)n3)c(OC)n2)cc1`, for which the inhibition is 63% (inactive) (at 10 µM) and 20% under setting [1].

For `Cc1ccnc(NS(=O)(=O)c2ccc(NC(=O)Cc3cccs3)cc2)n1`, the inhibition is, setting by setting: (at 10 µM) 38% (inactive); under setting [1], 47%.

For the compound `O=C(O)c1ccc(NS(=O)(=O)c2ccc3c(c2)C2C=CCC2C(c2ccccc2F)N3)cc1` (configuration not stated), the inhibition (at 10 µM) is 7% (inactive) and the inhibition under setting [1] was determined as 9%.

`CC1CC(C(F)(F)C(F)(F)F)n2nc(C(=O)O)cc2N1` (configuration not stated): the inhibition was 58% (inactive) (at 10 µM) and 27% under setting [1].

Take `Cc1nnc(NC(=O)Cc2cccs2)s1`: the inhibition was 4% (inactive) (at 10 µM) and 22% under setting [1].

In the case of `CCCC1=NN2C(=N)/C(=C\c3ccc(SCc4ccco4)o3)C(=O)N=C2S1`, the inhibition runs as follows: (at 10 µM) 13% (inactive); under setting [1], 17%.

Consider `CCCCn1c(=O)[nH]c2nc3cc(N)ccc3nc2c1=O`, for which the inhibition (at 10 µM) was 31% (inactive) and the inhibition under setting [1] stood at 16%.

Turning to `CC(=O)c1cccc(NC(=O)Cc2cccs2)c1`, the inhibition is, setting by setting: (at 10 µM) 11% (inactive); under setting [1], 23%.

Consider `O=C1C2CC=C(Cl)CC2C(=O)N1CCCCCCN1C(=O)C2CC=C(Cl)CC2C1=O` (configuration not stated), for which the inhibition is, setting by setting: (at 10 µM) 28% (inactive); under setting [1], 36%.

Regarding `Cc1cc(-c2nnc3sc(-c4ccc(Cl)cc4Cl)nn23)n[nH]1`, the inhibition was 32% (inactive) (at 10 µM) and 38% under setting [1].

For the compound `O=C(Cn1c(=O)n(Cc2ccco2)c(=O)c2c3c(sc21)CCCCC3)Nc1ccccc1`, the inhibition is 37% (inactive) (at 10 µM) and 39% under setting [1].

`CCCN(CCC)S(=O)(=O)c1ccc(NC(=O)Cc2cccs2)cc1`: the inhibition (at 10 µM) was 46% (inactive) and the inhibition under setting [1] amounted to 20%.

For `O=C(Nc1nccs1)c1nc(-c2ccccc2)n(-c2ccccc2)n1`, the inhibition (at 10 µM) was 38% (inactive) and the inhibition under setting [1] is 22%.

For the compound `NC(=O)c1oc2ccccc2c1NC(=O)c1nc2ccccc2s1`, the inhibition (at 10 µM) is 39% (inactive) and the inhibition under setting [1] is 10%.

In the case of `CC1(C)CC(=O)C2=C(C1)OC(c1ccc(O)cc1)C(C#N)=C2N` (configuration not stated), the inhibition runs as follows: (at 10 µM) 47% (inactive); under setting [1], 49%.

`COc1ccc(OC)c(C(=O)CSc2nnc(-c3ccc(OC)c(OC)c3)o2)c1`: the inhibition was 49% (inactive) (at 10 µM) and 12% under setting [1].

Regarding `COc1ccc(C2CC(c3ccccc3)=NN2c2ccc(N)cc2)cc1` (configuration not stated), the inhibition reads like this: (at 10 µM) 69% (inactive); under setting [1], 23%.

As for `COc1ccc(C2C=C(c3ccc(Cl)cc3)Nc3nc(NC(C)=O)nn32)cc1` (configuration not stated), the inhibition reads like this: (at 10 µM) 16% (inactive); under setting [1], 21%.

Take `O=C(c1cccc(F)c1)N1CCN(C(=O)c2cc3ncc(Br)cn3n2)CC1`: the inhibition reads like this: (at 10 µM) 26% (inactive); under setting [1], 38%.

`Oc1c(Cl)cc(Cl)cc1Sc1cc(Cl)cc(Cl)c1O`: the inhibition by setting is: (at 10 µM) 33% (inactive); under setting [1], 22%.

As for `O=C(O)c1cc(-c2ccco2)nc2ccc(Br)cc12`, the inhibition was 63% (inactive) (at 10 µM) and 9% under setting [1].

`O=C(Nc1cccc(-c2cnc3ccccc3n2)c1)c1cccc(NC(=O)c2ccco2)c1`: the inhibition was 58% (inactive) (at 10 µM) and 43% under setting [1].

Turning to `CCOc1ccc2nc(NC(=O)CCC(=O)c3cccs3)sc2c1`, the inhibition is, setting by setting: (at 10 µM) 29% (inactive); under setting [1], 33%.

Take `Cc1cc2n(c1)CCn1c(C)ccc1-2`: the inhibition was 17% (inactive) (at 10 µM) and 31% under setting [1].

Take `O=C(Nc1cc(C(F)(F)F)ccc1N1CCOCC1)C1Cc2ccccc2CN1C(=O)c1ccco1` (configuration not stated): the inhibition runs as follows: (at 10 µM) 73% (active); under setting [1], 13%.

As to `Cc1ccc2[nH]c(=O)c(-c3nc4ccccn4c3NCc3ccco3)cc2c1`, the inhibition is 56% (inactive) (at 10 µM) and 44% under setting [1].

As for `Oc1ccc(/C=N/n2c(-c3ccco3)csc2=Nc2cccnc2)c(O)c1`, the inhibition is, setting by setting: (at 10 µM) 20% (inactive); under setting [1], 18%.

The record behind these values is PubChem BioAssay AID1210 (NMMLSC, 2008).
